Measurements published in the supplement of paper PMC8253809.

system: DIPGX7 (H3.3 K27M diffuse intrinsic pontine glioma line); assay: growth inhibition (% activity, log2 RLU normalised to DMSO / staurosporine); higher = more growth inhibition; settings: 33 µM
How it was run: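 The growth-inhibition value is the median over replicates. pHGG cell lines and H9-derived neural stem cells on Geltrex-coated 384-well plates received approved drugs by pin tool at a single final concentration of about 33 μM, in triplicate, for 7 days at 37 °C, 5% CO2. CellTiter-Glo luminescence was log2-transformed and normalised per plate to % activity between solvent and positive control wells.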

SMILES	growth inhibition [%]
Cc1ccc(-c2cc(C(F)(F)F)nn2-c2ccc(S(N)(=O)=O)cc2)cc1	-0.904
CC(C)(C)C(=O)OCOP(=O)(COCCn1cnc2c(N)ncnc21)OCOC(=O)C(C)(C)C	8.24
NCCNCCNCCNCCN	2.9
CC(=O)[C@H]1CC[C@H]2[C@@H]3CC=C4C[C@@H](O)CC[C@]4(C)[C@H]3CC[C@]12C	-1.68
CC[C@H](C)C(=O)O[C@H]1C[C@@H](C)C=C2C=C[C@H](C)[C@H](CC[C@@H]3C[C@@H](O)CC(=O)O3)[C@H]21	8.58
CC(C)/N=c1\cc2n(-c3ccc(Cl)cc3)c3ccccc3nc-2cc1Nc1ccc(Cl)cc1	11.1
COc1ccc(O)cc1	0.553
C[C@@H](NCCCc1cccc(C(F)(F)F)c1)c1cccc2ccccc12	6.24
NCCS(=O)(=O)O	0.217
CC(=O)SCC(Cc1ccccc1)C(=O)NCC(=O)OCc1ccccc1 (stereo unspecified)	1.03
O=C(O)C1=CO[C@@H](O[C@@H]2O[C@H](CO)[C@@H](O)[C@H](O)[C@H]2O)[C@@H]2C(CO)=CC[C@H]12	-0.0942
O=C1[C@H](CC[C@H](O)c2ccc(F)cc2)[C@@H](c2ccc(O)cc2)N1c1ccc(F)cc1	1.88
CCCCC(=O)N(Cc1ccc(-c2ccccc2-c2nnn[nH]2)cc1)[C@H](C(=O)O)C(C)C	-0.538
O=c1[nH]cc(F)c(=O)[nH]1	2.93
CN(C)C/C=C/C(=O)Nc1cc2c(Nc3ccc(F)c(Cl)c3)ncnc2cc1O[C@H]1CCOC1	29.6
COc1cc(C(=O)NS(=O)(=O)c2ccccc2C)ccc1Cc1cn(C)c2ccc(NC(=O)OC3CCCC3)cc12	0.79
